# A selection: hits, their analogues and other compounds. The true share with any hit is near 19%.
# DT40 TDP1 no CPT: qHTS for Inhibitors of human tyrosyl-DNA phosphodiesterase 1 (TDP1): qHTS in cells in absence of CPT. DT40 Tdp1-/- hTDP1 cells, no CPT, ATP luminescence, 48 h. hit rate 15% among 420,000. Potency, µM (doses to about 46.2 µM), usual class: inhibitors. AID 686978, 2013; also: nearly all actives have a fitted effect of over 55% in size
#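 A cellular qHTS used chicken DT40 cells lacking endogenous Tdp1 but carrying stably transfected human TDP1. Compounds were applied without camptothecin, and cell growth kinetics were judged by ATP-dependent luminescence after ≥48 hr.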
# HT1080 IDH1KD tx: kills HT-1080 cells with IDH1 knockdown; HT-1080 IDH1 knockdown viability, ATP luminescence, 48 h; Potency, µM (series often up to 46.1 µM), most hits filed as cytotoxic; hit rate 2% among 360,000
#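 CellTiter-Glo luminescence after 48 h compound exposure at 37 degrees C of IDH1-knockdown HT-1080 cells in 5% FBS RPMI. %Activity scaled between DMSO wells and cell-free media wells, with curves fitted and assigned curve classes.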
# ELG1 repair inh: inhibitors of ELG1-dependent DNA repair in HEK293T cells; hit rate 2.3% among 330,000; HEK293T ELG1-luciferase reporter, luminescence, 16 h; DNA damage induced by 5-fluorouridine; Potency, µM (doses to about 46.1 µM), usual class: inhibitors; also: nearly all actives have a fitted effect of over 55% in size
#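 Step one: seed 2,000 cells per well. Step two: pin-transfer compound or DMSO alongside 5-fluorouridine. Step three: incubate 16 hr, 37 °C, 5% CO2. Step four: add ONE-Glo, wait 30 min, read luminescence.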
# IL1B secr inh: blocks inflammasome-driven IL-1 beta release | THP-1 LPS/ATP IL-1B secretion, AlphaLISA, 16 h; hits give low values | activity change, % at 57.5 µM | hit rate 4.7% among 360,000 | AID 743279; in the data active = activity change below about -50%; inconclusive = mostly about -30% to -49%
#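 Secreted IL-1B measured by AlphaLISA bead assay after 16 h compound exposure of THP-1 cells; compounds (final up to 57.5 uM) added 1 h before LPS (250 ng/mL) and ATP (1.25 mM) stimulation; lower signal means less secretion.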
# HT1080NT lethal: kills 2HG-producing HT-1080-NT fibrosarcoma cells; hit rate 1.6% among 360,000; AID 686970; HT-1080-NT fibrosarcoma viability, CellTiter-Glo ATP luminescence, 48 h; Potency, µM (top dose mostly 46.1 µM), actives largely listed as cytotoxic;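 also: NT is the 2HG producing partner of a matched IDH1 knockdown line; nearly all actives have a fitted effect of over 55% in size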
#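 Compounds were tested in concentration-response format on HT-1080-NT cells for 48 hours at 37 degrees C. Cell viability came from CellTiter-Glo luminescence; curves were classified by r2, response magnitude and activity.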
# TDP1 cell CPT: DT40-hTDP1 cell growth loss with CPT; hit rate 12% among 420,000; chicken DT40 Tdp1-/-;hTDP1 cells + 20 nM CPT, ATP luminescence, 48 h; Potency, µM (series often up to 46.2 µM), usual class: inhibitors; also: nearly all actives have a fitted effect of over 55% in size
#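 Chicken DT40 Tdp1-/- cells stably complemented with human TDP1 were seeded at 400 cells/well in medium containing 20 nM camptothecin, exposed to pin-transferred compounds, and grown at 37 °C for at least 48 hr. Viability was read as ATP luminescence.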
# A number is an active result; n = inactive; u = inconclusive; x = no result shown; [ ] = another dose, or the depositor's remark. Unless noted, calls follow the shape of the dose curve; as a rule, active = well fitted curve in the direction sought with a large enough effect; inconclusive = small, poorly fitted or top-dose-only effect, or another doubt; inactive = no such curve, though single readings can be large; an effect the other way counts as inactive or inconclusive.
SMILES,DT40 TDP1 no CPT,HT1080 IDH1KD tx,ELG1 repair inh,IL1B secr inh,HT1080NT lethal,TDP1 cell CPT
COC(=O)C(C)Oc1cc(OC(C)C(=O)OC)c2c(-c3ccccc3)cc(=O)oc2c1 (stereo unspecified),n,n,u,n,n,n
Cc1ccc(NC(=O)CN2C(=O)CC(c3ccc(F)cc3)=Nc3ccccc32)cc1F,12µM,x,x,x,x,12µM
Cc1nnc2c3ccccc3nc(N3CCN(c4cccc(Cl)c4)CC3)n12,12µM,x,x,x,x,13µM
CCCCN(C(=O)c1ccc(N2C(=O)c3ccccc3C2=O)cc1)c1c(N)n(CC(C)C)c(=O)[nH]c1=O,n,n,u,n,n,n
COc1ccc(CNC(=O)Cc2c(C)c3c(cc(C)c4c(C)c(C)oc43)oc2=O)cc1OC,n,x,x,x,x,n
CCCOc1ccc(NC(N)=O)cc1OCCC,n,n,n,n,n,n
COc1ccccc1CCNC(=O)C(=O)NCC(c1cccs1)S(=O)(=O)c1ccc(C)cc1 (stereo unspecified),20.6µM,x,x,x,x,14.6µM
COCCNC(=O)c1cccc(OC2CCN(Cc3ccc(Cl)c(F)c3)CC2)c1,u,n,n,-53,n,u
O=C(C[C@@H]1CC[C@@H]2[C@H](COC[C@H](O)CN2C(=O)Nc2ccc(F)cc2)O1)NCCc1ccncc1,n,n,x,n,n,n
CCN(CCCNC(=O)c1cc2cc3ccc(C)cc3nc2s1)c1ccccc1,26µM,x,x,x,x,u
O=C(COc1cccc(Cl)c1)Nc1cc(S(=O)(=O)N2CCOCC2)ccc1N1CCOCC1,18µM,n,u,u,n,u
Cc1ccc(C(=O)Nc2cccnc2)cc1[N+](=O)[O-],n,n,n,n,n,n
COc1c(S(=O)(=O)N2CCCCC2)ccc2c(S(=O)(=O)N3CCCCC3)cccc12,23.1µM,n,x,n,n,16.4µM
CCC/C(C#CCCN1C(=O)c2ccccc2C1=O)=C1/c2ccccc2C(=O)N1c1ccccc1,u,n,u,n,n,18µM
O=C(Nc1ccccc1OCc1cc(=O)n2ccccc2n1)c1cccc(Br)c1,n,x,x,x,x,n
Cc1ccc(CC(=O)Nc2c(C(=O)N3CCN(c4ccccc4)CC3)oc3ccccc23)cc1,u,x,x,x,x,23µM
O=C(Nc1nc(-c2ccccc2)cs1)C1CCCO1 (stereo unspecified),n,n,u,n,n,n
O=C(NCc1ccccc1)c1ccc(-c2ccc(F)c(F)c2)c2ccoc12,u,n,x,-72,u,u
COc1ccc(Nc2nc(N)nc(CSc3nc4cc(OC)ccc4s3)n2)cc1,15µM,x,x,x,x,12µM
O=S(=O)(Nc1ccc2c(c1)OCCO2)c1cccc2cccnc12,u,n,n,n,n,n
Cc1cccc(CCN(Cc2cc3cccc(C)c3[nH]c2=O)C(=O)N2CCOCC2)c1,n,n,u,n,n,u
COCC(C)NC(=O)NC(=O)c1ccc(Cl)cc1 (stereo unspecified),n,u,u,n,n,u
O=C(CCN1CCC(c2cccs2)=N1)c1cccs1,5.17µM,n,u,n,n,5.8µM
CCN(CC)c1ncnc2c1ncn2[C@H]1CN(Cc2ccc(OC)cc2)C[C@@H](CO)O1,u,n,x,n,n,u
COc1cc(=O)n2c(c1C(=O)N(C)C(C)c1ccco1)CCN(C(=O)c1ccc(C(C)=O)cc1)CC2 (stereo unspecified),n,x,x,x,x,n
SMILES,DT40 TDP1 no CPT,HT1080 IDH1KD tx,ELG1 repair inh,IL1B secr inh,HT1080NT lethal,TDP1 cell CPT
O=C(Cc1ccccc1F)Nc1ccc(SC(F)F)cc1,u,n,u,-55,n,u
COc1ccc(-c2cc(C(F)F)n3ncc(C(=O)N4CCCc5ccccc54)c3n2)cc1,u,n,n,n,n,n
Nc1cc(=O)[nH]c2nnc(SCC(=O)Nc3cccc4ccccc34)n12,n,n,n,n,n,n
Cc1ccnc(N2CCC(C(=O)Nc3cccc(C(F)(F)F)c3)CC2)n1,u,n,16.4µM,n,n,n
CCOc1ccccc1N(CC)C(=O)c1nn(C)c2c1CSc1ccccc1-2,u,n,9.2µM,n,n,25.9µM
CC(=O)c1c(C(C)=O)c(C)n(NC(=O)c2ccccc2Cl)c1C,n,n,n,n,n,n
C=CC1=C(C)C2=Cc3c(C=C)c(C)c4[n]3[Sn+2][n]3c(c(C)c(CCC(=O)O)c3=CC3=NC(=C4)C(C)=C3CCC(=O)O)=CC1=N2,n,x,x,x,x,n
O=C(Nc1ccc(-c2n[nH]c(=S)o2)cc1)c1ccccc1Cl,n,n,u,n,n,n
COc1cc(C(=O)NNC(=O)CNC(=O)c2ccc(Br)o2)cc(OC)c1OC,n,n,n,n,n,n
CCCCCCCN(CC)CCCC(O)c1ccc(NS(C)(=O)=O)cc1 (stereo unspecified),n,x,x,x,x,u
CCCN1C(=O)C(Cc2nc3ccccc3c(=O)n2-c2ccc(OC)cc2)c2cc(C)ccc21 (stereo unspecified),4.11µM,x,x,x,x,9.2µM
O=C(N/N=C/C=C/c1ccccc1)c1cccnc1,u,n,n,n,n,21µM
COCCNC(=O)c1cc(-c2cccs2)on1,23µM,n,u,n,n,u
CN(C(=O)CSc1nnc(-c2ccccc2)c(-c2ccccc2)n1)C1CCS(=O)(=O)C1 (stereo unspecified),21µM,n,n,n,n,16µM
CCOC(=O)N1CCN(C(=O)c2ccccc2NC(C)=O)CC1,n,n,u,n,n,n
Cc1cccc(NC(=O)N2CCC(c3nc4ccccc4o3)CC2)c1,n,n,n,n,n,n
NC(=O)c1ccsc1NC(=O)C1CCN(S(=O)(=O)c2cccs2)CC1,u,n,u,n,n,n
Cc1noc(C)c1CSc1nnnn1-c1ccc(Cl)cc1,15µM,n,n,n,n,u
COCCCn1c(=O)c2ccccc2n(Cc2cc(C(=O)OC)ccc2OC)c1=O,n,n,u,n,n,n
COc1cc(Cl)c(CC(=O)NO)cc1OC,n,n,x,x,n,n
Cc1cccc(-n2nnc(C(=O)NC3CCCc4ccccc43)c2N)c1 (stereo unspecified),18µM,u,u,n,n,u
